Compound activity (PubChem)
The full list was thinned out, with hits kept by preference.
miR-122 inh: miR-122 sensor activation. activation, % at 12.5 µM. Huh7 psiCHECK-miR122 Renilla luciferase sensor, 48 h. 0.14% of 340,000 active;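 active = mean activation of 30% or more, with every replicate also reaching 30%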;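 note: 0% = median of neutral control wells and 100% = median of positive control wells; higher luciferase signal means stronger suppression of miR-122 activity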
Numbers without * were called inactive.

SMILES | miR-122 inh
CC(C)CC#Cc1ccc2c(c1)O[C@@H](CN(C)C(=O)NC1CCCC1)[C@@H](C)CN([C@H](C)CO)S2(=O)=O | -7
CCOC(=O)c1ccc(-n2ccnc2)c(NC(=O)c2cccc(Br)c2)c1 | -128
CCNC(=O)Nc1ccc2c(c1)C(=O)N(C)[C@H]1CC[C@H](CC(=O)Nc3ccccc3F)O[C@@H]1CO2 | 53*
C[C@H]1CN([C@@H](C)CO)C(=O)c2cccc(NC(=O)C3CC3)c2O[C@@H]1CN(C)Cc1ccc(C(F)(F)F)cc1 | -113
CC(C)NC(=O)Nc1ccc2c(c1)C(=O)N(C)[C@@H]1CC[C@H](CC(=O)NCC(F)(F)F)O[C@H]1CO2 | 37*
COc1ccccc1-c1ccc2c(c1)O[C@H](CN(C)C(C)=O)[C@H](C)CN([C@H](C)CO)S2(=O)=O | -26
CC(C)C#Cc1ccc2c(c1)O[C@@H](CN(C)C(=O)CN(C)C)[C@H](C)CN([C@@H](C)CO)S2(=O)=O | -16
C[C@H](O)C#Cc1ccc2c(c1)O[C@H](CN(C)Cc1cncnc1)[C@@H](C)CN([C@H](C)CO)S2(=O)=O | -17
C[C@H]1CN([C@@H](C)CO)C(=O)c2cc(-c3cccc(C#N)c3)cnc2O[C@H]1CN(C)Cc1ccccc1 | 6
C[C@@H]1CN([C@@H](C)CO)C(=O)c2cc(/C=C/c3ccccc3)cnc2O[C@H]1CN(C)S(=O)(=O)c1ccc(F)cc1 | 3
C[C@H](CO)N1C[C@H](C)[C@H](CN(C)C)Oc2cc(-c3ccc(C(=O)N(C)C)cc3)ccc2S1(=O)=O | 2
CCCN1C[C@H](C)[C@H](OC)CN(C)C(=O)c2ccc(NC(=O)COC)cc2OC[C@H]1C | 3
CCn1c(CCNC(=O)c2ccc(OC)cc2)nnc1SCC(=O)Nc1ccccc1F | -120
C[C@H]1CN([C@@H](C)CO)C(=O)c2cc(C3=CCCCC3)cnc2O[C@H]1CN(C)C(=O)c1ccc(F)cc1 | 2
C[C@H]1CN([C@@H](C)CO)C(=O)c2cc(C#Cc3cccc(F)c3)cnc2O[C@@H]1CN(C)CC1CCOCC1 | 4
C/C=C/c1ccc2c(c1)O[C@H](CN(C)C(=O)c1cnccn1)[C@H](C)CN([C@H](C)CO)S2(=O)=O | 33*
C[C@@H]1CN([C@@H](C)CO)S(=O)(=O)c2ccc(C#CCC3CCCC3)cc2O[C@@H]1CN(C)C(=O)CC1CC1 | -3
C[C@H]1CN([C@@H](C)CO)S(=O)(=O)c2ccc(-c3ccc(C#N)cc3)cc2O[C@@H]1CN(C)C(=O)Nc1cc(F)ccc1F | -19
C[C@H](CO)N1C[C@H](C)[C@@H](CN(C)Cc2ccc(C(F)(F)F)cc2)Oc2c(NC(=O)C3CCCCC3)cccc2C1=O | -122
Cc1ccc(S(=O)(=O)N(C)C[C@@H]2Oc3cc(C#CC4CCCC4)ccc3S(=O)(=O)N([C@@H](C)CO)C[C@H]2C)cc1 | 2
CC(=O)N(C)C[C@H]1Oc2cc(C#CC3CCCCC3)ccc2S(=O)(=O)N([C@H](C)CO)C[C@@H]1C | -20
C/C=C/c1cnc2c(c1)C(=O)N([C@@H](C)CO)C[C@@H](C)[C@@H](CN(C)C(=O)c1cccnc1)O2 | 1
CCCC#Cc1cnc2c(c1)C(=O)N([C@H](C)CO)C[C@H](C)[C@H](CN(C)Cc1cccnc1)O2 | -2
C[C@@H]1CN([C@H](C)CO)C(=O)c2cc(/C=C/c3ccccc3)cnc2O[C@H]1CN(C)C(=O)c1cccnc1 | 9
COc1ccccc1C#Cc1ccc2c(c1)O[C@@H](CN(C)Cc1cncnc1)[C@H](C)CN([C@H](C)CO)S2(=O)=O | -37
SMILES | miR-122 inh
CCCN(C)C[C@H]1Oc2cc(C#CCN(C)C)ccc2S(=O)(=O)N([C@H](C)CO)C[C@H]1C | -7
COc1cccc(NC(=O)N(C)C[C@H]2Oc3cc(C#Cc4ccncc4)ccc3S(=O)(=O)N([C@@H](C)CO)C[C@@H]2C)c1 | -39
Cc1ccc(OCC(O)Cn2c(=N)n(Cc3ccccc3)c3ccccc32)cc1 (stereo not given) | 90*
C[C@@H]1CN([C@H](C)CO)C(=O)c2cc(NC(=O)Cc3ccccc3)ccc2O[C@@H](C)CCCCO[C@H]1CN(C)Cc1ccc(C(F)(F)F)cc1 | 31*
C[C@H]1CN([C@@H](C)CO)S(=O)(=O)c2ccc(C#Cc3cccnc3)cc2O[C@H]1CN(C)CC1CCOCC1 | -4
COCC(=O)N(C)C[C@H]1Oc2cc(C#CC3CC3)ccc2S(=O)(=O)N([C@H](C)CO)C[C@@H]1C | -2
Cc1ccc(-c2cnc3c(c2)C(=O)N([C@H](C)CO)C[C@@H](C)[C@H](CN(C)C(=O)Cc2ccncc2)O3)cc1 | 5
C[C@H]1CN([C@@H](C)CO)S(=O)(=O)c2ccc(-c3ccc(C(=O)N(C)C)cc3)cc2O[C@@H]1CN(C)C | 2
CCCC(=O)Nc1ccc2c(c1)C(=O)N(C)C[C@@H](OC)[C@@H](C)CN[C@@H](C)CO2 | 0
C[C@H](CO)N1C[C@H](C)[C@H](CN(C)Cc2ccccc2F)Oc2ncc(-c3ccccc3F)cc2C1=O | -8
CCCNC(=O)C[C@H]1CC[C@H]2[C@H](COc3ccc(NC(=O)Cc4cccs4)cc3C(=O)N2C)O1 | -167
CC(=O)Nc1ccc(C(=O)Nc2ccc(S(=O)(=O)NCC3CCCO3)cc2)cc1 (stereo not given) | -97
Cc1cc(C(=O)Nc2ccc3c(c2)C(=O)N(C)[C@@H]2CC[C@@H](CC(=O)N[C@H](C)c4ccccc4)O[C@H]2CO3)no1 | 33*
COCC#Cc1ccc2c(c1)O[C@@H](CN(C)C(=O)C1CCCCC1)[C@H](C)CN([C@H](C)CO)S2(=O)=O | -12
C/C=C/c1ccc2c(c1)O[C@@H](CN(C)S(C)(=O)=O)[C@@H](C)CN([C@@H](C)CO)S2(=O)=O | 3
CNC[C@@H]1Oc2ncc(C#Cc3ccncc3)cc2C(=O)N([C@H](C)CO)C[C@@H]1C | 2
Cc1ccc(Nc2nc(C(=O)NCc3ccco3)cs2)cc1 | -162
C[C@@H]1CN([C@@H](C)CO)C(=O)c2cc(-c3cccnc3)cnc2O[C@@H]1CN(C)Cc1ccc(Oc2ccccc2)cc1 | 2
COc1ccc(C#Cc2cnc3c(c2)C(=O)N([C@@H](C)CO)C[C@H](C)[C@H](CN(C)CC2CCOCC2)O3)cc1 | 3
Cc1ccc(Cn2c(NS(=O)(=O)c3ccccc3)nc3ccccc32)cc1 | -106
CC(C)C#Cc1ccc2c(c1)O[C@H](CN(C)C(=O)CC1CC1)[C@@H](C)CN([C@H](C)CO)S2(=O)=O | -29
CC(C)C(=O)Nc1ccc2c(c1)C(=O)N(C)[C@H]1CC[C@H](CC(=O)NCCc3ccccc3)O[C@H]1CO2 | 53*
CCCNC(=O)N(C)C[C@H]1Oc2ncc(C#Cc3ccccc3F)cc2C(=O)N([C@@H](C)CO)C[C@H]1C | 7
COc1ccc(-c2ccc3c(c2)O[C@@H](CN(C)C(=O)c2ccccc2F)[C@H](C)CN([C@H](C)CO)S3(=O)=O)cc1 | -11
C[C@H](CO)N1C[C@H](C)[C@@H](CN(C)CC2CCOCC2)Oc2cc(C#C[C@@H](C)O)ccc2S1(=O)=O | -20
COC(=O)c1nn(-c2ccccc2)c(Sc2ccc(Cl)cc2)c1/C=N/O | 36*
C[C@H](CO)N1C[C@H](C)[C@@H](CN(C)Cc2ccncc2)Oc2ccc(NC(=O)Nc3cccc4ccccc34)cc2CC1=O | -98
C[C@H]1CN([C@@H](C)CO)C(=O)c2cc(C#CC3(O)CCCC3)cnc2O[C@@H]1CN(C)S(C)(=O)=O | 2
C[C@H]1CN([C@@H](C)CO)C(=O)c2cc(C3=CCCCC3)cnc2O[C@H]1CN(C)Cc1ccccc1C(=O)O | -1
C[C@@H]1CN([C@@H](C)CO)C(=O)Cc2cc(NC(=O)Nc3ccc(C(F)(F)F)cc3)ccc2O[C@H]1CN(C)Cc1ccc(Oc2ccccc2)cc1 | 35*
